Source: PubChem BioAssay
Inconclusive results are not listed. The source made the active and inactive calls.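 Rule for the calls, unless noted: active = inhibition over a set limit, the all-compound mean plus 3 SD, in both replicate runs; inconclusive = over that limit in just one replicate run; inactive = at or under that limit in both runs.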

Key:
[1] = biological target: Pantothenate synthetase (Mycobacterium tuberculosis (strain ATCC 25618 / H37Rv)) (UniProt P9WIL5); assay: Coupled enzyme confirmation of inhibitors against recombinant Mtb PanC (AID 375; call rule not given here;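 note: 0% = full reaction with vehicle and 100% = no enzyme background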); conditions: coupled enzyme assay; at 10 µM, stronger effect = higher value
[2] = Her2 expression decrease, cell viability multiplex – SKBR3 breast tumor cells, AlphaScreen, ATP viability, primary screen (AID 461;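 active = Her2 level under about 52% in both replicate screens, with viability over 70% of control, limit read from the data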;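 for Her2 level: lower value means less Her2 protein in the cells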;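 for viability: percent of carrier control wells set as 100% viability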); conditions: SKBR3 Her2 protein level, 18-24 h, measured here: SKBR3 viability, ATP luminescence, at 10 µM
[3] = biological target: Receptor tyrosine-protein kinase erbB-2 (Homo sapiens) (UniProt P04626); assay: as above; conditions: 18-24 h, at 10 µM, stronger effect = lower value
[4] = reduced viability of SK-BR-3 breast cancer cells – cell-based, 24 h, human, pilot screen (AID 572;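 active = viability at or below 10% of carrier control in both of two separate runs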;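 note: compound exposure lasted between 18 and 24 h rather than exactly 24 h; 100% = carrier-treated control wells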); conditions: SK-BR-3 viability, CellTiter-Glo luminescence, at 10 µM, stronger effect = lower value
[5] = HUVEC growth inhibition – cell-based, human, primary screen (AID 575;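 active = viability at or below 30% in both replicate assays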;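 note: 100% = median of untreated cell wells with 0.1% DMSO on each plate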); conditions: HUVEC proliferation, CellTiter-Glo luminescence, 72 h; at 10 µM; stronger effect = lower value
[6] = H69AR cell proliferation blockers – human, duplicate replicates, primary screen (AID 580;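 active = viability at or under a set limit in both replicates, limit being median viability minus 3 SD, cut at about 48% in these data, passing the limit was not always enough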;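 note: 100% = mean luminescence of untreated wells and 0% = no signal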); conditions: H69AR lung tumor cells viability, ATP luminescence, 72 h; at 10 µM; stronger effect = lower value
[7] = MRP1 drug-resistance reversers in H69AR cells – cell-based, doxorubicin co-treatment, pilot screen (AID 601;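 active = viability loss from added drug above about 55%, and viability with drug at most 40%, in both replicates, limit read from the data, passing the limit was not always enough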); conditions: CellTiter-Glo, 72 h, at 10 µM; for differential viability (reversal): stronger effect = higher value
[8] = yeast transport mutant growth inhibition pilot in 384-well plates, post-Golgi transport modulator project (AID 636; in the data active = inhibition above about 31%); conditions: absorbance 615 nm, about 18 h, stronger effect = higher value
[9] = growth suppression of yeast trafficking mutant, preliminary HTS, modulators of trafficking downstream of Golgi apparatus project, 1536-format plate, OD 615 nm (AID 637; in the data active = inhibition above about 30%); conditions: yeast transport mutant growth, absorbance 615 nm, 18 h; stronger effect = higher value
[10] = S. cerevisiae growth inhibition in permissive medium (OD615), pilot counter-assay for S. cerevisiae lifespan shortening project, permissive growth control (AID 705;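 active = growth inhibition above 25% in both replicates, a cutoff set 3 SD above the mean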); conditions: OD615, 24 h, at 10 µM, stronger effect = higher value
[11] = S. cerevisiae growth inhibition in restrictive medium, OD615, pilot screen, restrictive growth control, yeast lifespan reduction project (AID 706;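 active = growth inhibition above a set limit, 3 SD over mean compound inhibition, in both replicates, cut at about 43% in these data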;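 note: modified DeaD lifespan yeast strain shifted to restrictive glucose medium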); conditions: OD615, 48 h, at 10 µM, stronger effect = higher value
[12] = doxorubicin toxicity protection in MRP-1 cells – H69AR cells, CellTiter-Glo, duplicate, MRP-1 activator project, pilot screen (AID 807;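 active = viability increase at or above a cutoff of the median across tested compounds plus 3 SD, cut at about 8.5% in these data, passing the limit was not always enough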;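 note: compound pretreatment 18-22 h then 72 h combined with doxorubicin; 0% = doxorubicin alone and 100% = vehicle without doxorubicin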); conditions: H69AR viability with doxorubicin, CellTiter-Glo luminescence; at 10 µM; stronger effect = higher value
[13] = viability of HCT116 without oncogenic beta-catenin – human colon tumor cells, pilot screen (AID 823;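 active = cell viability at or below a set limit in both duplicate runs, the limit being the all-compound median minus 4 SD, cut at about 23% in these data, passing the limit was not always enough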;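 note: 0% = wells killed by 20 µM Hyamine and 100% = untreated DMSO cell wells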); conditions: HCT116 beta-catenin knockout viability, CellTiter-Glo, 60 h; at 10 µM; stronger effect = lower value
[14] = viability of PTEN-null HCT116 cells – cell-based, HCT116 clonal line, CellTiter-Glo, pilot screen (AID 824;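 active = viability at or below 27.92% in each of two runs, the all-compound median minus 4 SD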;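 note: 0% = 20 µM Hyamine control and 100% = vehicle cell control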); conditions: HCT116 PTEN-deleted viability, 60 h, at 10 µM, stronger effect = lower value
[15] = RAM pathway blockade in budding yeast – dse1pr::URA3 reporter, 5-FOA selection, pilot screen (AID 869);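 note: 0% = DMSO wells with no growth and 100% = 10 µM 1-NA-PP1 with full growth; RAM network block rescues cells from 5-FOA so hits raise OD615 growth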; conditions: S. cerevisiae dse1pr::URA3 5-FOA growth, OD615, 2 d, at 10 µM, stronger effect = higher value
[16] = RAM signaling pathway blockade in yeast – S. cerevisiae, Pdr1DBD-CYC8 efflux-inhibited sensitized strain, primary screen (AID 1298;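 active = RAM network inhibition above 8.4% in each of two replicates, 3 SD over the compound average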;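 note: 0% = DMSO untreated cells without growth and 100% = 10 µM 1-NA-PP1 full growth; higher means more yeast growth rescued from 5-FOA killing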); conditions: S. cerevisiae cbk1-as DSE1-URA3 strain, 5-FOA growth OD615, 2 d; at 50 µM; stronger effect = higher value
[17] = H69AR cells + 2 uM doxorubicin, measured here: viability with 2 uM doxorubicin, stronger effect = lower value
[18] = H69AR cells, compound alone cytotoxicity

Chain of Pantothenate synthetase (Mycobacterium tuberculosis (strain ATCC 25618 / H37Rv)) (P9WIL5 whole entry, looked up): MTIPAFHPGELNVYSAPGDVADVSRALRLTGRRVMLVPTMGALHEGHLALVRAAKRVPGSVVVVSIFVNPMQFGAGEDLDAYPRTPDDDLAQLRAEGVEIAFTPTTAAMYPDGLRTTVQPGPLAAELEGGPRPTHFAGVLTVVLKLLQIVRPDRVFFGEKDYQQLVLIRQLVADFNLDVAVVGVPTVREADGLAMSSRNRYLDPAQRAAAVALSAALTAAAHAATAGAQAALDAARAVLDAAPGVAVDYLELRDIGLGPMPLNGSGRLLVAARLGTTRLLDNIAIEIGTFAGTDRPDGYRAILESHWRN
Chain of Receptor tyrosine-protein kinase erbB-2 (Homo sapiens) (P04626 whole entry, looked up): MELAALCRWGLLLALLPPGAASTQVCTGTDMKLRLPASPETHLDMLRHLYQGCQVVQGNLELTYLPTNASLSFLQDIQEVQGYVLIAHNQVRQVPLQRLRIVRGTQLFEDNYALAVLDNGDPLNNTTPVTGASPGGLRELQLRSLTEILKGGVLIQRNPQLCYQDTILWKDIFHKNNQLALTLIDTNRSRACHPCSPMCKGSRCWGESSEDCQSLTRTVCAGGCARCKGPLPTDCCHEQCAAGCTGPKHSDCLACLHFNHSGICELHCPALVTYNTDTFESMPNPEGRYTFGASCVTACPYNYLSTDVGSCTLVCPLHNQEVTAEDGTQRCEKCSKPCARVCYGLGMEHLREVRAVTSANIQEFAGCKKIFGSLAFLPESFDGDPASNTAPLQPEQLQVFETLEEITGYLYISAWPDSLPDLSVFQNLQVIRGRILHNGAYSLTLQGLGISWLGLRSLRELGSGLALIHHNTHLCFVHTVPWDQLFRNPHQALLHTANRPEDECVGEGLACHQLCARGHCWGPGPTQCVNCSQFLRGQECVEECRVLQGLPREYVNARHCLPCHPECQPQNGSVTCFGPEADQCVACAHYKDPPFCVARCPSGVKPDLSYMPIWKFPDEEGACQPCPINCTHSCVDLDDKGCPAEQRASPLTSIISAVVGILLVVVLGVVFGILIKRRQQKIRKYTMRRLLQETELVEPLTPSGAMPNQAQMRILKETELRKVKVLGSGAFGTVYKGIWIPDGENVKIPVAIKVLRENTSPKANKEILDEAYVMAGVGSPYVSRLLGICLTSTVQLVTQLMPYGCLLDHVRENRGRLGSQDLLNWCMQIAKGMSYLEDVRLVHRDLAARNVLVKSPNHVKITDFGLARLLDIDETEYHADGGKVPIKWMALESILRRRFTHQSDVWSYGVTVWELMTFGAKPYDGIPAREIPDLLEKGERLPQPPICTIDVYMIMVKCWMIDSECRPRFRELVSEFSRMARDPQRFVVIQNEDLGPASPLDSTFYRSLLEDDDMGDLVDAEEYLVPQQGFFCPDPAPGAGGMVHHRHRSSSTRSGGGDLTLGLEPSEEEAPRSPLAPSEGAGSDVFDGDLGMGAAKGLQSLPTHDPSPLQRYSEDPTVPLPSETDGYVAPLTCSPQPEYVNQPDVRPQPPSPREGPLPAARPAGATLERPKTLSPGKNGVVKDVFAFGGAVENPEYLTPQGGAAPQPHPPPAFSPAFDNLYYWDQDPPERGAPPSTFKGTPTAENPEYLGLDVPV

With `CP(C)(=O)CCC(=O)O` the inhibition [1] was 0% (inactive), the viability [2] was 101% and the Her2 level [3] was 105% (inactive). The viability [4] was 101% (inactive), the viability [5] was 81.4% (inactive) and the viability [6] was 100% (inactive). For the same compound, the differential viability (reversal) ([7]; H69AR cells + 2 uM doxorubicin) was 18.2% (inactive), the viability [7, 17] was 82.1% and the viability [7, 18] was 100%. For the same compound, the inhibition [8] was -4.94% (inactive), the inhibition [9] was 3.44% (inactive) and the growth inhibition [10] was -18% (inactive). For the same compound, the growth inhibition [11] was -19.2% (inactive), the viability increase [12] was 0.16% (inactive) and the viability [13] was 101% (inactive). For the same compound, the viability [14] was 98.1% (inactive), the inhibition [15] was 0.42% (inactive) and the RAM network inhibition [16] was 2.22% (inactive).

In the case of `COC(=NC1CCCC1)C(O)c1c[nH]c2ccccc12` (stereo unspecified), the inhibition [1] was 0% (inactive), the viability [2] was 101% and the Her2 level [3] was 103% (inactive). For the same compound, the viability [4] was 101% (inactive), the viability [5] was 102% (inactive) and the viability [6] was 108% (inactive). For the same compound, the differential viability (reversal) ([7]; H69AR cells + 2 uM doxorubicin) was 1.98% (inactive), the viability [7, 17] was 106% and the viability [7, 18] was 108%. The inhibition [8] was -0.82% (inactive), the inhibition [9] was -4.44% (inactive) and the growth inhibition [10] was -12.2% (inactive). For the same compound, the growth inhibition [11] was -12.5% (inactive), the viability increase [12] was -4.16% (inactive) and the viability [14] was 81.2% (inactive). The inhibition [15] was 0.825% (inactive) and the RAM network inhibition [16] was 0.62% (inactive).

In the case of `CCOc1ccccc1C1SCC(=O)Nc2c1c(=O)[nH]n2C(CC)CC` (stereo unspecified), the growth inhibition [10] was -3.42% (inactive), the growth inhibition [11] was -8.7% (inactive) and the viability increase [12] was -0.06% (inactive). The viability [13] was 93.5% (inactive), the viability [14] was 93.3% (inactive) and the inhibition [15] was 1.07% (inactive). For the same compound, the RAM network inhibition [16] was 0.37% (inactive).

With `Cc1nc2ccccc2c(=O)n1-c1ccc(F)cc1` the inhibition [1] was 0% (inactive), the viability [2] was 104% and the Her2 level [3] was 90% (inactive). The viability [4] was 104% (inactive), the viability [5] was 93.6% (inactive) and the viability [6] was 96.1% (inactive). For the same compound, the differential viability (reversal) ([7]; H69AR cells + 2 uM doxorubicin) was 11.5% (inactive), the viability [7, 17] was 84.6% and the viability [7, 18] was 96.1%. For the same compound, the inhibition [8] was -5.32% (inactive), the inhibition [9] was 1.5% (inactive) and the growth inhibition [10] was -2.1% (inactive). For the same compound, the growth inhibition [11] was 4.13% (inactive), the viability increase [12] was -0.87% (inactive) and the viability [13] was 97.7% (inactive). For the same compound, the viability [14] was 100% (inactive), the inhibition [15] was 1.44% (inactive) and the RAM network inhibition [16] was 1.29% (inactive).

With `COc1ccc(C2C(C(=O)N3CCC4(CC3)OCCO4)c3cc(OC)c(OC)cc3C(=O)N2C)cc1` (stereo unspecified) the growth inhibition [10] was -15.2% (inactive), the growth inhibition [11] was -29% (inactive) and the viability increase [12] was -2.58% (inactive). The viability [13] was 98% (inactive), the viability [14] was 99.4% (inactive) and the inhibition [15] was 1.61% (inactive). For the same compound, the RAM network inhibition [16] was 0.93% (inactive).

In the case of `O=C1OCCN1P(=O)(c1ccccc1)c1ccccc1`, the growth inhibition [10] was -6.19% (inactive), the growth inhibition [11] was 2.02% (inactive) and the viability increase [12] was -0.69% (inactive). For the same compound, the viability [13] was 98.4% (inactive), the viability [14] was 98% (inactive) and the inhibition [15] was 0.445% (inactive). For the same compound, the RAM network inhibition [16] was -1.04% (inactive).

In the case of `COc1ccccc1/C=C1/C(=N/O)C2CCN1CC2`, the inhibition [1] was 0% (inactive), the viability [2] was 104% and the Her2 level [3] was 102% (inactive). For the same compound, the viability [4] was 104% (inactive), the viability [5] was 109% (inactive) and the viability [6] was 104% (inactive). For the same compound, the differential viability (reversal) ([7]; H69AR cells + 2 uM doxorubicin) was 8.7% (inactive), the viability [7, 17] was 95% and the viability [7, 18] was 104%. The inhibition [8] was -2.34% (inactive), the inhibition [9] was 0% (inactive) and the growth inhibition [10] was -14.3% (inactive). For the same compound, the growth inhibition [11] was -13.2% (inactive), the viability increase [12] was -1.4% (inactive) and the viability [13] was 99.8% (inactive). The viability [14] was 99.4% (inactive), the inhibition [15] was 0.7% (inactive) and the RAM network inhibition [16] was 6.29% (inactive).

In the case of `CCCCNC(=O)c1c(N)n(CCCOC)c2nc3ccccc3nc12`, the inhibition [1] was 0% (inactive), the viability [2] was 89% and the Her2 level [3] was 82% (inactive). The viability [4] was 89% (inactive), the viability [5] was 71.8% (inactive) and the differential viability (reversal) ([7]; H69AR cells + 2 uM doxorubicin) was -25.4% (inactive). For the same compound, the viability [7, 17] was 79.4%, the viability [7, 18] was 54% and the inhibition [8] was 1.1% (inactive). For the same compound, the inhibition [9] was 5.24% (inactive), the growth inhibition [10] was 1.92% (inactive) and the growth inhibition [11] was -1.88% (inactive). The viability increase [12] was -6.16% (inactive), the viability [13] was 68.5% (inactive) and the viability [14] was 67.8% (inactive). The inhibition [15] was 0.37% (inactive) and the RAM network inhibition [16] was -3.2% (inactive).

In the case of `Cc1ccc(CC2C(=O)N(C)C(=O)N(C)C2=O)s1`, the inhibition [1] was 0% (inactive), the viability [2] was 106% and the Her2 level [3] was 119% (inactive). For the same compound, the viability [4] was 106% (inactive), the viability [5] was 82.8% (inactive) and the viability [6] was 95.4% (inactive). For the same compound, the differential viability (reversal) ([7]; H69AR cells + 2 uM doxorubicin) was 7.06% (inactive), the viability [7, 17] was 88.3% and the viability [7, 18] was 95.4%. The inhibition [8] was -3.77% (inactive), the inhibition [9] was -1.67% (inactive) and the growth inhibition [10] was -2.9% (inactive). For the same compound, the growth inhibition [11] was 3.58% (inactive), the viability increase [12] was 0.21% (inactive) and the viability [13] was 100% (inactive). The viability [14] was 99.6% (inactive), the inhibition [15] was -0.01% (inactive) and the RAM network inhibition [16] was 4.4% (inactive).

In the case of `Cc1cccc(N2CCc3c2nc2ccccc2c3N)c1`, the inhibition [1] was 0% (inactive), the viability [2] was 84.5% and the Her2 level [3] was 86% (inactive). For the same compound, the viability [4] was 84.5% (inactive), the differential viability (reversal) ([7]; H69AR cells + 2 uM doxorubicin) was -14.1% (inactive) and the viability [7, 17] was 63.9%. For the same compound, the viability [7, 18] was 49.8%, the inhibition [8] was -2.53% (inactive) and the inhibition [9] was 7.67% (inactive). The growth inhibition [10] was -1.63% (inactive), the growth inhibition [11] was -0.635% (inactive) and the viability increase [12] was -6.21% (inactive). For the same compound, the viability [13] was 36.4% (inactive), the viability [14] was 44.5% (inactive) and the inhibition [15] was 3.02% (inactive). The RAM network inhibition [16] was 4.96% (inactive).

For `Cc1cccc(-n2c(-c3ccco3)nc3ccccc3c2=O)n1`, the inhibition [1] was 0% (inactive), the viability [2] was 105% and the Her2 level [3] was 98.5% (inactive). For the same compound, the viability [4] was 105% (inactive), the viability [5] was 111% (inactive) and the viability [6] was 87.9% (inactive). The differential viability (reversal) ([7]; H69AR cells + 2 uM doxorubicin) was -2.13% (inactive), the viability [7, 17] was 90% and the viability [7, 18] was 87.9%. The inhibition [8] was -0.54% (inactive), the inhibition [9] was 49.3% (active) and the growth inhibition [10] was -16.8% (inactive). For the same compound, the growth inhibition [11] was -15.7% (inactive), the viability increase [12] was 0.12% (inactive) and the viability [13] was 108% (inactive). For the same compound, the viability [14] was 99.7% (inactive), the inhibition [15] was 0.505% (inactive) and the RAM network inhibition [16] was 0.8% (inactive).
